Results on 16 compounds are retold here after PubChem BioAssay.

The nature of assay [1]: compounds altering viability of human ES cells (AID 493140).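 Note: cells exposed to compounds for four days before counting.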 The settings on record: human embryonic stem cell survival screen; stronger effect = higher value.
Assay [2] can be described thus: viability loss with induced miR-34 in A549 – imaging, A549 dox-inducible miR-34, nuclei and caspase counts, primary screen (AID 1347080;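 active = compounds whose cell count with miR-34 switched on is under 0.7 times the count with it off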). The following applies: A549 miR-34 inducible, Hoechst nuclei count, 48 h.
The nature of assay [3]: chitosan synthesis blockers in C. neoformans – flow cytometry, Cibacron Brilliant Red staining (AID 1347148).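 Note: compound exposure lasted three days at 37 degrees C.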 The settings on record: Cryptococcus neoformans chitosan, stronger effect = lower value; at 10 µM unless noted.
The nature of assay [4]: drug combination growth inhibition, ovarian cancer – cell-based, oncology-focused library, rucaparib conditional, profiling panel (AID 1508598;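 active = normalized viability below 100% at a tested concentration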). The following applies: patient-derived ovarian cancer cells, CellTiter-Glo viability, 144 h, stronger effect = lower value.
Assay [5] is described as follows: compounds altering circadian rhythm period length – cell-based, LOPAC library, luminescence reporter (AID 2774).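 Note: values are relative to mean of DMSO wells on each plate.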 The settings on record: circadian reporter cells, at 7 µM, actives lie on both sides.
Assay [6] deals with Hepatitis C virus NS3 helicase. In words: blockers of NS3h binding to ssDNA – biochemical, fluorescence polarization, LOPAC1280 library, primary screen (AID 687035; in the data active = inhibition above about 37%). The following applies: Purified HCV NS3 helicase, Cy5-dT15 ssDNA binding fluorescence polarization; stronger effect = higher value; concentration not given here.
Assay [7] is described as follows: compounds altering Cy5-DNA-NS3h complex signal – biochemical, LOPAC1280, artefact control for HCV NS3 helicase inhibitor project (AID 687037). The settings on record: Cy5-DNA-NS3h complex fluorescence interference counterscreen. (In general: A counterscreen serves to expose hits that act by an unwanted route or on another target.)
The mark [8] stands for this setting: stronger effect = lower value, cell number ratio, induced over uninduced.
[9] abbreviates: measured here: relative caspase fold change +Dox/-Dox.
The mark [10] stands for this setting: measured here: total cells with miR-34 induction, stronger effect = lower value.
[11] abbreviates: measured here: total cells without miR-34 induction.

“And” between values parts separate entries of the source, which are not always exact repeats. Equal entries are not always repeated. The source made the active and inactive calls. Unless noted, the rule behind the calls is not given here. Where a SMILES comes first, the peptide text is derived from it. The star is where a group is joined. Cbz = O=C(OCc1ccccc1)*; CH2F = FC*

Turning to `CCCCCC1OC1C/C=C\C/C=C\C/C=C\CCCC(=O)O` (stereo not drawn), the survival in assay [1] is 88.4 (inactive). Moreover, the fold change is 0.949 (inactive) in assay [2] (setting [8]) and 1.73 in assay [2] (setting [9]). Also, the cell count was 6230 in assay [2] (setting [10]) and 6560 in assay [2] (setting [11]). The fold fluorescence in assay [3] is 5.49 [at 1 µM] (inactive).
As for `CCCCC/C=C\C[C@H](O)/C=C/C=C\C/C=C\CCCC(=O)O`, the survival in assay [1] was 93.5 (inactive). Moreover, the fold change was 0.969 (inactive) in assay [2] (setting [8]) and 1.13 in assay [2] (setting [9]). The cell count came to 5180 in assay [2] (setting [10]) and 5340 in assay [2] (setting [11]). For the same compound, the fold fluorescence in assay [3] was 4.99 [at 1 µM] (inactive) and 5.6 [at 1 µM] (inactive).
As a reminder, the viability is a read-out of living cells in per cent, often relative to untreated cells. For the compound `COC(=O)C[C@H](NC(=O)[C@H](C)NC(=O)[C@@H](NC(=O)OCc1ccccc1)C(C)C)C(=O)CF` (Cbz-Val-Ala-Asp(OMe)-CH2F), the fold change was 0.848 (inactive) in assay [2] (setting [8]) and 0.772 in assay [2] (setting [9]). Moreover, the cell count is 5320 in assay [2] (setting [10]) and 6270 in assay [2] (setting [11]). Further, the fold fluorescence in assay [3] was 3.45 [at 107 µM] (inactive). Further, the viability in assay [4] (at 0.000305 µM, OCI-C5x cells, with rucaparib 10 µM, 100% = cells with rucaparib alone) is 111% (inactive); in assay [4] (at 0.000305 µM, OCI-C5x cells, without rucaparib), 113% (inactive); in assay [4] (at 0.000305 µM, OCI-P5x cells, with rucaparib 20 µM, 100% = cells with rucaparib alone), 101% (inactive); in assay [4] (at 0.000305 µM, OCI-P5x cells, without rucaparib), 108% (inactive); in assay [4] (at 0.00122 µM, OCI-C5x cells, with rucaparib 10 µM, 100% = cells with rucaparib alone), 113% (inactive); in assay [4] (at 0.00122 µM, OCI-C5x cells, without rucaparib), 122% (inactive). In addition, the viability is 104% (inactive) in assay [4] (at 0.00122 µM, OCI-P5x cells, with rucaparib 20 µM, 100% = cells with rucaparib alone); 107% (inactive) in assay [4] (at 0.00122 µM, OCI-P5x cells, without rucaparib); 106% (inactive) in assay [4] (at 0.00488 µM, OCI-C5x cells, with rucaparib 10 µM, 100% = cells with rucaparib alone); 114% (inactive) in assay [4] (at 0.00488 µM, OCI-C5x cells, without rucaparib); 102% (inactive) in assay [4] (at 0.00488 µM, OCI-P5x cells, with rucaparib 20 µM, 100% = cells with rucaparib alone); 112% (inactive) in assay [4] (at 0.00488 µM, OCI-P5x cells, without rucaparib). For the same compound, the viability was 113% (inactive) in assay [4] (at 0.0195 µM, OCI-C5x cells, with rucaparib 10 µM, 100% = cells with rucaparib alone); 119% (inactive) in assay [4] (at 0.0195 µM, OCI-C5x cells, without rucaparib); 110% (inactive) in assay [4] (at 0.0195 µM, OCI-P5x cells, with rucaparib 20 µM, 100% = cells with rucaparib alone); 102% (inactive) in assay [4] (at 0.0195 µM, OCI-P5x cells, without rucaparib); 110% (inactive) in assay [4] (at 0.0781 µM, OCI-C5x cells, with rucaparib 10 µM, 100% = cells with rucaparib alone); 120% (inactive) in assay [4] (at 0.0781 µM, OCI-C5x cells, without rucaparib). Further, the viability in assay [4] (at 0.0781 µM, OCI-P5x cells, with rucaparib 20 µM, 100% = cells with rucaparib alone) was 108% (inactive); in assay [4] (at 0.0781 µM, OCI-P5x cells, without rucaparib) it was 111% (inactive); in assay [4] (at 0.313 µM, OCI-C5x cells, with rucaparib 10 µM, 100% = cells with rucaparib alone), 104% (inactive); in assay [4] (at 0.313 µM, OCI-C5x cells, without rucaparib), 118% (inactive); in assay [4] (at 0.313 µM, OCI-P5x cells, with rucaparib 20 µM, 100% = cells with rucaparib alone), 96.2% (active); in assay [4] (at 0.313 µM, OCI-P5x cells, without rucaparib), 107% (inactive). The viability in assay [4] (at 1.25 µM, OCI-C5x cells, with rucaparib 10 µM, 100% = cells with rucaparib alone) was 117% (inactive); in assay [4] (at 1.25 µM, OCI-C5x cells, without rucaparib), 115% (inactive); in assay [4] (at 1.25 µM, OCI-P5x cells, with rucaparib 20 µM, 100% = cells with rucaparib alone) it was 103% (inactive); in assay [4] (at 1.25 µM, OCI-P5x cells, without rucaparib) it was 106% (inactive); in assay [4] (at 5 µM, OCI-C5x cells, with rucaparib 10 µM, 100% = cells with rucaparib alone), 115% (inactive); in assay [4] (at 5 µM, OCI-C5x cells, without rucaparib) it was 119% (inactive). Also, the viability in assay [4] (at 5 µM, OCI-P5x cells, with rucaparib 20 µM, 100% = cells with rucaparib alone) was 106% (inactive); in assay [4] (at 5 µM, OCI-P5x cells, without rucaparib) it was 108% (inactive).
Take `CC1=C(/C=C/C(C)=C\C=C\C(C)=C\C(=O)O)C(C)(C)CCC1`: the survival in assay [1] is 82.2 (inactive). Also, the fold change in assay [2] (setting [8]) is 0.906 (inactive); in assay [2] (setting [9]) it was 1.46. For the same compound, the cell count was 5680 in assay [2] (setting [10]) and 6260 in assay [2] (setting [11]). Moreover, in assay [3], the fold fluorescence is 4.39 (inactive).
As to `CC(C)n1cnc2c(NCc3ccccc3)nc(NCCO)nc21`, the survival in assay [1] is 106 (inactive). In addition, the fold change in assay [2] (setting [8]) was 1.14 (inactive); in assay [2] (setting [9]), 1.24. The cell count was 2020 in assay [2] (setting [10]) and 1780 in assay [2] (setting [11]). Also, the fold fluorescence in assay [3] is 3.89 [at 153.2 µM] (inactive).
Regarding `CCCCCCCCCCCCCCCC(=O)N[C@H](CN1CCOCC1)[C@H](O)c1ccccc1`, the survival in assay [1] is 83.7 (inactive). Moreover, the values for the fold change in assay [2] (setting [8]) and in assay [2] (setting [9]) were 1 (inactive) and 1.57, respectively. The cell count in assay [2] (setting [10]) and in assay [2] (setting [11]) was 5590 each time. Also, the fold fluorescence in assay [3] was 5.42 (inactive).
With `COc1ccc([C@H]2Sc3ccccc3N(CCN(C)C)C(=O)[C@H]2OC(C)=O)cc1`, the fold change in assay [2] (setting [8]) was 1.07 (inactive); in assay [2] (setting [9]), 1.13. Moreover, the values for the cell count in assay [2] (setting [10]) and in assay [2] (setting [11]) were 5870 and 5500, respectively. Besides, the fold fluorescence in assay [3] was 4.51 [at 120.6 µM] (inactive) and 3.48 [at 120.6 µM] (inactive).
For orientation: inhibition means the drop in the measured response relative to a control, in per cent. Take `CCCCC/C=C\CC(O)/C=C/c1cccc(CC(O)CCCCO)n1` (stereo not drawn): in assay [5], the period change is 0.025 h (inactive). Besides, the survival in assay [1] was 97.4 (inactive). Besides, the inhibition in assay [6] was -1% (inactive). The fluorescence ratio (interference) in assay [7] was 0.9 (inactive). Besides, the fold change in assay [2] (setting [8]) was 0.988 (inactive); in assay [2] (setting [9]) it was 1.4. Moreover, the cell count stood at 5690 in assay [2] (setting [10]) and 5760 in assay [2] (setting [11]). In assay [3], the fold fluorescence was 3.69 [at 1 µM] (inactive).
`CCCCCCCCCC(=O)N[C@H](CN1CCOCC1)[C@H](O)c1ccccc1`: the survival in assay [1] is 80.8 (inactive). Besides, the figures for the fold change in assay [2] (setting [8]) and in assay [2] (setting [9]) were 0.988 (inactive) and 1.18, respectively. Further, the cell count is 5550 in assay [2] (setting [10]) and 5620 in assay [2] (setting [11]). Also, the fold fluorescence in assay [3] was 3.25 (active).
On to `CCCCCC(=O)/C=C/C=C\C/C=C\C/C=C\CCCC(=O)O`, for which the fold change was 0.995 (inactive) in assay [2] (setting [8]) and 1.32 in assay [2] (setting [9]). Also, the cell count worked out at 6100 in assay [2] (setting [10]) and 6140 in assay [2] (setting [11]). The fold fluorescence in assay [3] is 5.6 [at 1 µM] (inactive).
Take `O=Cc1c2[nH]c3ccccc3c2cc2[nH]c3ccccc3c12`: the survival in assay [1] is 124 (inactive). For the same compound, the results for the fold change in assay [2] (setting [8]) and in assay [2] (setting [9]) were 0.873 (inactive) and 1.33, respectively. For the same compound, the results for the cell count in assay [2] (setting [10]) and in assay [2] (setting [11]) were 4820 and 5520, respectively. Besides, in assay [3], the fold fluorescence is 4.2 (inactive).
With `CCCCC/C=C\C/C=C\C/C=C\C/C=C\CCCC(=O)O[C@@H](CO)COC(=O)CCCCCCCCCCCCCCCCC`, the survival in assay [1] is 92.4 (inactive). Further, the figures for the fold change in assay [2] (setting [8]) and in assay [2] (setting [9]) were 0.967 (inactive) and 1.14, respectively. The cell count in assay [2] (setting [10]) worked out at 5940; in assay [2] (setting [11]) it was 6140. In addition, in assay [3], the fold fluorescence is 5.53 (inactive).
`CCCCC/C=C\C/C=C\C/C=C\C=C\[C@@H](O)CCCC(=O)O`: the survival in assay [1] was 128 (inactive). The fold change in assay [2] (setting [8]) is 0.957 (inactive); in assay [2] (setting [9]), 1.24. The cell count in assay [2] (setting [10]) came to 5700; in assay [2] (setting [11]), 5960. Further, the fold fluorescence in assay [3] is 4.16 [at 1 µM] (inactive).
For `CCCCC/C=C\C/C=C\C/C=C\CC1OC1CCCC(=O)O` (stereo not drawn), the survival in assay [1] is 114 (inactive). The fold change is 0.939 (inactive) in assay [2] (setting [8]) and 1.34 in assay [2] (setting [9]). In addition, the cell count in assay [2] (setting [10]) was determined as 5900; in assay [2] (setting [11]), 6280. For the same compound, the fold fluorescence in assay [3] was 4.93 [at 1 µM] (inactive).
`CCCCCCCCCCC/C=C\C/C=C\CCCC(=O)O`: in assay [1], the survival was 98.8 (inactive). In addition, the fold change in assay [2] (setting [8]) was 0.918 (inactive); in assay [2] (setting [9]) it was 0.921. Moreover, the cell count was determined as 5350 in assay [2] (setting [10]) and 5820 in assay [2] (setting [11]). Further, the fold fluorescence in assay [3] is 4.42 (inactive).
In the case of `CCCCC/C=C\C/C=C\CC1OC1C/C=C\CCCC(=O)O` (stereo not drawn), the survival in assay [1] is 95.7 (inactive). The fold change in assay [2] (setting [8]) was 1.01 (inactive); in assay [2] (setting [9]), 1.19. Besides, the cell count in assay [2] (setting [10]) amounted to 5810; in assay [2] (setting [11]) it was 5750. Also, the fold fluorescence in assay [3] was 5.26 [at 1 µM] (inactive).
